Measurements reported in PubChem BioAssay.
The other results are listed elsewhere or left out. Unmarked numbers belong to inactive results. Active and inactive are the calls of the source.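 How the source made its calls, unless noted: active means mean inhibition of at least 40% at 20 µM; inactive means the rest.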

Columns and labels:
[1] = Apaf-1 inhibitors, single-dose retest, confirmation, biochemical, fluorescence, DEVD-Rh110, 20 µM (AID 504614); settings: reconstituted apoptosome, caspase-3 DEVD-Rh110 fluorescence; at 20 µM; stronger effect = higher value;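 further: plate controls were DMSO wells for no effect and DEVD-CHO caspase inhibitor control wells for full effect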
[2] = Rh110 fluorescence interference by putative Apaf-1 inhibitors, confirmation, artefact control for Apaf-1 inhibitor project, biochemical, 20 µM (AID 504615;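 active means signal rise of 40% or more at 20 µM, treated as a fluorescence artifact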); settings: quenched caspase reaction, at 20 µM, stronger effect = higher value
[3] = fluorescence interference of Apaf-1 inhibitor hits, dose response, artefact control for Apaf-1 inhibitor project (AID 588538; call rule not given here); settings: fluorescence interference counterscreen, Apaf-1 assay format

Row | SMILES | inhibition [1] | activation (fluorescence interference) [2] | IC50 [3]
1 | CCN(CC)CCOc1ccc2c(c1)C(=NNC(=O)c1ccccn1)c1cc(OCCN(CC)CC)ccc1-2 | 56.1% (active) | 15.8% | 
2 | O=S(=O)(Nc1ccc(O)c2ccccc12)c1ccc(OC(F)(F)F)cc1 | 21.3% | -2.71% | 
3 | CC(NC(=O)c1ccccc1SCC(=O)N1CCCC1)c1ccccc1 (centres undefined) | 22.9% | -8.17% | 
4 | O=c1cc(N2CCCCC2)c(-c2ccccc2)nn1Cc1cccc(F)c1 | 18.3% | 9.4% | 
5 | O=C1NNC(c2ccccc2)=N/C1=C\c1ccc(Cl)cc1 | 43.9% (active) | 7.08% | > 100 µM
6 | COc1ccc(C(CNC(=O)c2ccc(S(=O)(=O)Nc3ccccc3F)cc2)N(C)C)cc1 (centres undefined) | 43.8% (active) | -0.45% | > 100 µM
